# From PubChem BioAssay
# Most compounds without a hit are left out; they make up all but 10% or so of the library.
# Six1-Eya2 blk: qHTS Assay for Inhibitors of the Six1/Eya2 Interaction | Homeobox protein SIX1 (Homo sapiens) + Protein phosphatase EYA2 (Homo sapiens), … | AlphaScreen GST-Six1/His-Eya2 binding, biochemical; active compounds read low | activity change, % (test concentration not listed) | 360,000 tested, 0.56% active; in the data active = activity change below about -65%; inconclusive = mostly about -30% to -63%
#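 GST-Six1 + His-Eya2 (5X stock: 250/500 nM); Tris pH 8.0, 300 mM NaCl, 0.05% BSA, 0.02% Tween 20; GSH donor/Ni acceptor beads; 1 h 37 °C dark; AlphaScreen readout.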
# JMJD2A Tudor: qHTS Assay for Inhibitors of JMJD2A-Tudor Domain. AlphaScreen JMJD2A-Tudor / H3K4me3 peptide binding. AID 504339, 2011. 390,000 tested, 4.4% active. Lysine-specific demethylase 4A (Homo sapiens), O75164. Potency, µM (doses to about 114 µM), most hits filed as inhibitors; note: nearly all actives have a fitted effect of over 50% in size
# CtBP-E1A inh: qHTS Assay for Inhibitors of the CtBP/E1A Interaction; CtBP / adenovirus E1A interaction (AlphaScreen); AlphaScreen GST-E1A/His-CtBP binding, 1536-well; active compounds read low; activity change, % (no concentration beside the values); 340,000 tested, 0.49% active; in the data active = activity change below about -65%; inconclusive = mostly about -30% to -63%
#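 GST-E1A and His-tagged CtBP (125 nM each as 5X stock) were preincubated with pin-transferred compound for 2 h at 37 °C in the dark, then glutathione donor and nickel acceptor beads were added for 1 h before AlphaScreen reading.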
# HP1b binding inh: HTS for Inhibitors of HP1-beta Chromodomain Interactions with Methylated Histone Tails; Chromobox protein homolog 1 (Homo sapiens), P83916; AlphaScreen HP1-beta / biotin-H3K9me3 peptide binding; Potency, µM (highest dose often 114 µM), actives largely listed as inhibitors; 390,000 tested, 0.56% active; AID 540317, 2011; note: nearly all actives have a fitted effect of over 70% in size
#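 Compound inhibition of the preformed complex between 50 nM HP1-beta and 50 nM biotinylated H3K9me3 peptide was read by AlphaScreen. Buffer was PBS pH 7.4 with 0.01% Tween-20. Incubations ran 30 min at room temperature, with 10 ug/mL donor/acceptor beads.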
# G9a block: qHTS Assay for Inhibitors of Histone Lysine Methyltransferase G9a; Potency, µM (series often up to 102 µM), hits mostly inhibitors; Histone-lysine N-methyltransferase EHMT2 (Homo sapiens), Q96KQ7; AID 504332, 2011; G9a H3K9 monomethylation, AlphaScreen, 2 h; 350,000 tested, 8.8% active; note: nearly all actives have a fitted effect of over 75% in size
#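 Step 1: enzyme (final 20 nM) with compound, 15 min RT. Step 2: substrate peptide 500 nM and SAM 20 uM, 2 h RT. Step 3: anti-H3K9me1 antibody and AlphaScreen beads, 10 min, then plate read.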
# BAZ2B inh: qHTS Assay for Inhibitors of BAZ2B. Bromodomain adjacent to zinc finger domain protein 2B (Homo sapiens), Q9UIF8. AlphaScreen BAZ2B-H3K14Ac peptide displacement. Potency, µM (highest dose often 114 µM), usual class: inhibitors. 360,000 tested, 4.4% active. AID 504333, 2011; note: nearly all actives have a fitted effect of over 60% in size
#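 Multi-concentration screen (max 110 uM) measuring displacement of acetylated histone H3 peptide from BAZ2B by AlphaScreen, using 50 nM protein, 50 nM peptide and 10 ug/mL streptavidin donor plus Ni-chelate acceptor beads.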
# A number is an active result; 0 = inactive; ? = inconclusive; - = no result shown; [ ] = remark or other dose. Unless noted, calls come from the whole dose curve; as a rule, active = well fitted inhibition curve with a large enough effect; inconclusive = small, poorly fitted or top-dose-only effect; inactive = no such curve, though single readings can be large or run the other way.
SMILES,Six1-Eya2 blk,JMJD2A Tudor,CtBP-E1A inh,HP1b binding inh,G9a block,BAZ2B inh
C=CCn1c(SCC(C)=O)nnc1-c1cc(-c2ccccc2)sc1N,0,?,0,0,11.2µM,?
COc1ccccc1NC(=O)c1c(NCc2ccc(OC)c(OC)c2OC)sc2c1CCC2,-,0,-,0,?,0
O=C(CN1C(=O)NC2(CCCC2)C1=O)Nc1cc(Cl)ccc1N1CCOCC1,0,0,0,0,0,0
N#CC(=Nc1cccc(F)c1)C1=C(O)c2ccccc2C1=O,0,-,0,-,-,-
O=C(OCc1cn([C@H]2CN(C(=O)C3CCCCC3)[C@@H](c3ccccc3)C[C@@H]2O)nn1)c1ccccc1,0,-,0,-,-,-
COc1ccc(N(CC(=O)Nc2cccc(C(C)=O)c2)S(=O)(=O)c2ccc(NC(C)=O)cc2)cc1,0,0,0,0,-,0
Cc1ccc(C)c(N/C(N)=N/c2nc(C)cc(C)n2)c1,0,0,0,0,0[0.501 µM],0
Cc1oc(C(=O)O)cc1CSCc1ccoc1C(=O)O,0,?,0,0,45µM,?
Cc1noc(C)c1NC(=O)N(C)C[C@H]1OCCCC[C@@H](C)Oc2ccc(NS(=O)(=O)c3ccccc3)cc2C(=O)N([C@H](C)CO)C[C@@H]1C,0,-,0,-,-,-
COc1ccc(CNC(=O)C(=O)NCCCn2ccnc2)cc1,0,0,0,0,0,0
COc1cccc(C(=O)NNc2c3ccccc3nc3ccccc23)c1,?,?,?,0,0,?
COc1ccccc1C(=O)NC(=S)Nc1ccc(Cc2ccncc2)cc1,0,0,-,0,32µM,?
COc1cccc(CNC(=O)CCCSc2ccccc2)c1,0,0,0,0,0,0
Cc1cc(C)nc(SCC(=O)Nc2ncccn2)n1,-,-,-,-,0,0
Cc1cc(C)nc(SCC(=O)c2ccc(O)c(O)c2)n1,0,13µM,0,0,1.8µM,?
Cc1cc(-c2ccccc2)nnc1NCCN1CCOCC1,0,79µM,0,0,0[2.33 µM],?
Cc1cc(F)ccc1S(=O)(=O)NCC1CC2CCC1C2 (stereo not given),0,0,0,0,0,0
Cc1ccc(C(=O)C=CC=Cc2ccccc2)cc1,0,-,0,-,-,-
COc1ccc2nc(C)cc(Nc3ccc(N4CCN(C)CC4)cc3)c2c1,0,0,-,0,45µM,?
O=c1c(-c2cccs2)nc2cnc(N3CCNCC3)nc2n1CCc1ccccc1,-,-,-,-,0[0.501 µM],-
C/C(=N\NC(=O)C1(C)CC1(Br)Br)c1ccc(NC(=O)C2CCC2)cc1 (stereo not given),0,0,0,0,0,0
CC(C)(C)c1ccc(-c2n[nH]c(=S)n2/N=C/c2ccncc2)cc1,0,?,0,0,2.5µM,0
NS(=O)(=O)c1ccc(NC(=S)N2CCC(O)CC2)cc1,0,0,0,0,40µM,0
COc1ccc(C(=S)N2CCCC2)cc1OC,0,0,0,0,0,0
O=C(c1ccco1)N1CCN(Cc2ccc(F)cc2)CC1,0,20µM,0,?,11µM,79µM
NC(=O)c1c(N)sc2c1CCCCC2,0,?,0,17.8µM,8.91µM,0
Cc1cccc(OCCSc2nc3ccccc3n2CC(=O)N2CCOCC2)c1C,-,0,-,0,10µM,?
C=CCC1CCCCC12NC(=O)N(c1ccccc1)N2 (stereo not given),0,0,0,0,-,0
Cc1cccc(C)c1NC(=O)CN(C)C(=O)CCc1nc2sc3c(c2c(=O)[nH]1)CCCC3,0,0,0,0,0[12.7 µM],?
COc1cc2c(cc1OC)C1O[C@](CCCCN3C(=O)c4ccccc4C3=O)(C2)Oc2c1c(=O)oc1ccc(F)cc21,-,-,-,-,?,8.9µM
